Bioassay records deposited in PubChem BioAssay by National Center for Advancing Translational Sciences (NCATS).
This is one part of a sample in which hits are shown more often than they occur.
HT1080-NT tox: kills 2HG-producing HT-1080-NT fibrosarcoma cells; actives 1.6% (n = 360,000); AID 686970; HT-1080-NT fibrosarcoma viability, CellTiter-Glo ATP luminescence, 48 h; Potency, µM (series often up to 46.1 µM), without a hit: top-dose activity, negative = less viability, hits mostly cytotoxic;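 note: NT is the 2HG producing partner of a matched IDH1 knockdown line; potency is the fitted concentration of half-maximal effect; 0% = DMSO-treated cells and -100% = media-only wells without cells; nearly all actives have a fitted effect of over 55% in size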
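Fibrosarcoma NT cells, 750 per well in 5% FBS RPMI, were exposed to compound for 48 hours. Viability: CellTiter-Glo luminescence.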
DT40 TDP1 no CPT: qHTS for Inhibitors of human tyrosyl-DNA phosphodiesterase 1 (TDP1): qHTS in cells in absence of CPT. Potency, µM (top dose mostly 46.2 µM), for inactives: at the top dose activity change, negative = growth inhibition, usual class: inhibitors. actives 15% (n = 420,000). DT40 Tdp1-/- hTDP1 cells, no CPT, ATP luminescence, 48 h; note: potency is the fitted concentration of half-maximal effect; nearly all actives have a fitted effect of over 55% in size
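Growth kinetics read by CellTiter-Glo luminescence after ≥48 hr at 37 °C. Cells: DT40 Tdp1-/- stably carrying human TDP1, 400 per well, compound exposure in the absence of CPT (DMSO vehicle).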
ALOX12 inh: blocks human arachidonate 12S-lipoxygenase. AID 1671190. Potency, µM (top dose mostly 108 µM), for the others: at the top dose activity change, negative = inhibition, usual class: inhibitors. actives 1.1% (n = 580,000). purified 12hLO, xylenol orange hydroperoxide absorbance; note: potency is the fitted concentration of half-maximal effect
Target sequence (P18054 whole entry, looked up): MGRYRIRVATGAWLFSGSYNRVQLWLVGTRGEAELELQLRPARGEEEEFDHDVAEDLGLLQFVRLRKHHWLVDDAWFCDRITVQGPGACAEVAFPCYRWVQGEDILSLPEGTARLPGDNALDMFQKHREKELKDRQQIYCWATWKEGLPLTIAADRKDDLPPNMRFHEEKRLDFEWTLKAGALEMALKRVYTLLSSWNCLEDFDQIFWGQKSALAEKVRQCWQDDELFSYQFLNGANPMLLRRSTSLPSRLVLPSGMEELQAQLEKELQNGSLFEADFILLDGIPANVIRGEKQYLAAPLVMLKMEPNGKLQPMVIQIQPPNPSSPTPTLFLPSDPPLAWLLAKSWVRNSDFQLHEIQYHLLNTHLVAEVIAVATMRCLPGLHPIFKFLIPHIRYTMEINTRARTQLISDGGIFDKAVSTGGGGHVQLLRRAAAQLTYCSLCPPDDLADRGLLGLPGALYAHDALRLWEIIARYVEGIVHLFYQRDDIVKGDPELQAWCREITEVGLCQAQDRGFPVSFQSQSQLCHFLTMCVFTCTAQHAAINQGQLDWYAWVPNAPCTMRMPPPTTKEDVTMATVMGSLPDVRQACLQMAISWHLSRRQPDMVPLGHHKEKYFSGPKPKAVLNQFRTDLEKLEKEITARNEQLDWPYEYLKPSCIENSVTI
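Hydroperoxide product was detected by ferrous iron/xylenol orange as the 573 to 405 nm absorbance ratio. Arachidonic acid at 40 uM (final) was turned over for 30 min at room temperature by 150 nM human 12hLO, pH 7.0 Hepes buffer, after 15 min compound preincubation.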
IL1B secr inh: inflammasome signaling inhibition, IL-1 beta readout | THP-1 LPS/ATP IL-1B secretion, AlphaLISA, 16 h; active compounds read low | activity change, % at 57.5 µM | actives 4.7% (n = 360,000) | AID 743279; in the data active = activity change below about -50%; inconclusive = mostly about -30% to -49%
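THP-1 cells pretreated 1 hr with compounds (up to 57.5 uM final), then stimulated with LPS (250 ng/mL final) plus ATP (1.25 mM final); secreted IL-1B measured by AlphaLISA after 16 hr, decreased signal indicating inhibition.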
HT1080 IDH1KD tx: toxicity to HT-1080 IDH1 knockdown cells (counter line). HT-1080 IDH1 knockdown viability, ATP luminescence, 48 h. Potency, µM (titrated, usually from 46.1 µM), without a hit: at the top dose activity, negative = toxicity, hits mostly cytotoxic. actives 2% (n = 360,000). AID 686971;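 note: potency is the fitted concentration of half-maximal effect; 0% = DMSO wells and -100% = cell-free medium wells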
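After a 2 h attachment period, IDH1KD HT-1080 cells took pin-transferred compound for 48 h at 37 °C; ATP-based luminescence after 10 min room-temperature reagent incubation reported viability.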
TDP1 cell CPT: DT40-hTDP1 cell growth loss with CPT; chicken DT40 Tdp1-/-;hTDP1 cells + 20 nM CPT, ATP luminescence, 48 h; Potency, µM (series often up to 46.2 µM), for the others: top-dose activity change, negative = growth inhibition, most hits filed as inhibitors; actives 12% (n = 420,000); AID 686979; note: potency is the fitted concentration of half-maximal effect; nearly all actives have a fitted effect of over 55% in size
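Chicken DT40 Tdp1-/- cells stably complemented with human TDP1 were seeded at 400 cells/well in medium containing 20 nM camptothecin, exposed to pin-transferred compounds, and grown at 37 °C for at least 48 hr. Viability was read as ATP luminescence.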
An asterisk follows results filed as active; ? = inconclusive; . = not tested or not shown; [ ] = dose if it differs, or a comment. Unless noted, calls come from the whole dose curve; as a rule, active = well fitted curve in the direction sought with a large enough effect; inconclusive = small, poorly fitted or top-dose-only effect, or another doubt; inactive = no such curve, though single readings can be large; an effect the other way counts as inactive or inconclusive. Unless noted, % is set by controls: 0 for no effect and ±100 for the full control effect.

SMILES | HT1080-NT tox | DT40 TDP1 no CPT | ALOX12 inh | IL1B secr inh | HT1080 IDH1KD tx | TDP1 cell CPT
COc1cccc(N2CCN(C(=O)c3ccc(Cn4c(=O)[nH]c5cc(OC)c(OC)cc5c4=O)cc3)CC2)c1 | . | 4.11µM* | -7.4% | . | . | 9.2µM*
CCC(=O)Nc1c2c(nn1-c1cccc(Cl)c1)CSC2 | 13.4% | 0.731µM* | ? | 3.3 | 11.5% | -10.4%
CCOC(=O)c1ccc(NC(=O)C2CCCO2)cc1 (stereo unspecified) | 16.7% | -11.0% | -18.4% | ? | 12.2% | -18.2%
CCOC(=O)N1CCN(S(=O)(=O)c2ccc(C(=O)NNc3nc4c(C)cccc4s3)cc2)CC1 | ? | 16.4µM* | ? | 86.4 | ? | 16.4µM*
CCOC(=O)c1ccc(NC(=O)Cn2cccc2)cc1 | 1.2% | 16.4µM* | -16.2% | 12.5 | 2.3% | 14.6µM*
COc1ccc(Cc2c(N)nc(C)nc2N)cc1 | 11.2% | -3.7% | -5.6% | 10.5 | 16.8% | -8.6%
O=C(O)CSc1ncnc2sc3c(c12)CCC3 | 2.6% | ? | 4.4% | 4.2 | 3.0% | ?
Cc1oc2ccc(O)c(CN3CCN(C)CC3)c2c1C(=O)Nc1cccc(C(F)(F)F)c1 | . | ? | ? | . | . | 14.6µM*
COc1ccc(NC(=O)N[C@H]2[C@H](O)[C@@H](N3CCN(C)CC3)[C@@H]3OC[C@H]2O3)cc1 | . | . | 56.9%[176 µM] | . | . | .
CC(=O)Nc1ccc(NC(=O)c2ccc(CSc3ccccc3)o2)cc1 | 10.2% | -27.4% | -14.5% | ? | 6.8% | 1.0%
C=CC[C@@H](CC(=O)N(CCO)Cc1ccccc1)C(=O)N[C@@H](COC(=O)[C@H](CC=C)CC(=O)OC(C)(C)C)Cc1c[nH]c2ccccc12 | ? | ? | -11.1% | -72.2* | ? | ?
CCn1c(=N)n(CC(O)COc2ccc(C)cc2)c2ccccc21 (stereo unspecified) | ? | 16.4µM* | 87.5% | . | ? | 11.6µM*
Cc1ccc(Cn2cc(CN(C)S(=O)(=O)c3ccccc3Br)nn2)cc1 | . | . | 0.0% | . | . | .
COCCN1C(=O)[C@H]2CN(Cc3ccc(C)cc3C)C[C@H]2C1=O | . | . | 8.3% | . | . | .
COC(=O)c1c(-c2cccs2)csc1NC(=O)c1ccc(C(C)(C)C)cc1 | . | 14.6µM* | ? | . | . | 16.4µM*
O=C(N/N=C/c1ccc([N+](=O)[O-])cc1)c1ccc(COc2ccccc2-c2ccccc2)cc1 | -6.0% | 13µM* | 2.3% | 0.0 | 6.3% | ?
COc1ccccc1N1CCN(C(=O)c2ccc3[nH]c(C)c(C)c3c2)CC1 | 1.46µM* | 1.03µM* | 0.0% | 38.4 | 1.3µM* | 1.3µM*
Brc1ccc(/C=N/Nc2nncc(-c3ccccc3)n2)o1 | . | . | 0.0% | . | . | .
Cc1nn2c(-c3cccnc3)ccnc2c1-c1ccccc1 | 0.0% | 23.1µM* | -13.0% | -11.0 | 0.5% | ?
CCc1nnc(NC(=O)CSc2ccc(-c3nc4ccccc4[nH]3)cn2)s1 | ? | -24.7% | ? | 13.7 | -20.7% | -13.8%
O=C(CN1C(=O)S/C(=C/c2cccs2)C1=O)N1CCCC1 | 0.1% | 3.3% | 3.1% | -0.4 | 7.1% | -3.0%
COc1cccc(-c2nc3nc(C)cc(C)n3c2NCc2ccccc2)c1 | -3.4% | 11.6µM* | 0.0% | 11.9 | -2.1% | ?
